Source: ChEMBL document CHEMBL1157539, “Thousands of chemical starting points for antimalarial lead identification” (Nature, 2010)

Assays:
Format in all cases: functional
[1] = test system: Plasmodium falciparum; test: GSK_TCMDC: Inhibition of Plasmodium falciparum 3D7 in whole red blood cells, using parasite LDH activity as an index of growth. Test compounds present at 2uM
[2] = test system: Plasmodium falciparum; test: GSK_TCMDC: Inhibition of Plasmodium falciparum Dd2 in whole red blood cells, using parasite LDH activity as an index of growth. Test compounds present at 2uM
[3] = test system: HepG2; test: GSK_TCMDC: Percent inhibition of human HepG2 cell line. Test compounds present at 10uM.

SMILES	Inhibition [1]	Inhibition [2]	Inhibition [3]
COc1ccc(NC(=O)C2c3ccccc3C(=O)N(C3CCCC3)C2c2cccs2)cc1OC (stereo not drawn)	90%	96%	0%
COc1ccc(-c2cnc3ccc(NCc4ccc(F)cc4)nn23)cc1OC	97%	99%	35%
Cc1cccc2nc(-c3cccc(-c4cccc(CNC(C)C)c4)c3)[nH]c12.O=C(O)C(F)(F)F	100%	98%	29%
O=C(O)C(F)(F)F.c1ccc2c(c1)CN(CC1CCOCC1)CC1(CCN(Cc3c[nH]c4cnccc34)CC1)O2	99%	7%	21%
O=C(/C=C/c1ccc(Cl)c(Cl)c1)NCCCCCN1CCN(C(=O)Nc2ccc(Cl)c(C(F)(F)F)c2)CC1	100%	0%	22%
Cc1cc(N[C@@H](Cc2ccccc2)C(=O)NCc2cccs2)nc(NCCc2ccccn2)n1.O=C(O)C(F)(F)F	93%	49%	0%
Cc1nc(C)c(-c2ccc(Oc3ccc(OC(F)(F)F)cc3)cc2)c(O)c1I	95%	96%	3%
CC(NCCC1CCC(NC(=O)N[C@H](C)C(O)(c2ccccc2)c2ccccc2)CC1)c1cccc2ccccc12 (stereo partly drawn)	86%	58%	43%
COc1ccc(Nc2nc(NN=Cc3cc(Br)c(O)cc3O)nc(Nc3ccc([N+](=O)[O-])cc3)n2)cc1	97%	23%	30%
COc1ccc(C2=C(Nc3ccc4oc5ccccc5c4c3)c3ccccc3C2=O)cc1	93%	92%	9%
Cc1ccoc1C(=O)Nc1cccc(-c2cccc(-c3nc4cccc(C)c4[nH]3)c2)c1	100%	79%	17%
CCN(CC)CCN(Cc1ccc(-c2ccc(C(F)(F)F)cc2)cc1)C(=O)Cn1c(CCc2cccc(F)c2F)nc(=O)c2cc(F)ccc21.O=C(O)C(O)C(O)C(=O)O	98%	45%	15%
CCOC(=O)/C(=N\OC(C)(C)C(=O)NCc1ccc(O)c(O)c1)c1csc(NC(c2ccccc2)(c2ccccc2)c2ccccc2)n1	100%	99%	13%
O=C(/C=C/c1ccc(Cl)c(Cl)c1)NCCCCCN1CCC(NC(=S)Nc2ccc(Cl)c(Cl)c2)CC1	99%	65%	29%
CC(CCc1ccccc1)NCC(O)c1cccc([N+](=O)[O-])c1 (stereo not drawn)	97%	98%	0%
c1ccc(Oc2ccc(Nc3nc(NCCc4c[nH]cn4)nc(NC4CCCC4)n3)cc2)cc1	97%	23%	0%
COc1cc2nc(N3CCC(C(N)=O)CC3)nc(NCc3ccccc3)c2cc1OC	100%	23%	23%
Br.CCCOC(=O)c1ccc(OCCCON2C(=N)N=C(N)NC2(C)C)cc1	95%	97%	61%
CN1CCCN(Cc2cccc(-c3cccc(NS(=O)(=O)c4cccc5cccnc45)c3)c2)CC1.O=C(O)C(F)(F)F	97%	74%	21%
Cc1cc(NCCc2ccccc2)nc(NC(=N)Nc2cccc([N+](=O)[O-])c2)n1	100%	100%	21%
COc1ccc2nccc([C@@H](O)CN3CCC(NC(=O)C(c4cc5ccccc5o4)N4CCC(Cc5ccccc5)CC4)CC3)c2c1 (stereo partly drawn)	100%	82%	11%

SMILES	Inhibition [1]	Inhibition [2]	Inhibition [3]
Cc1cc(Nc2ccc3c(c2)CCC3)n2ncnc2n1	86%	48%	4%
COc1ccc(CCn2c(=N)c(C(=O)NCc3cccnc3)cc3c(=O)n4cccc(C)c4nc32)cc1	92%	12%	5%
CCN(Cc1ccc(-c2ccc(C(F)(F)F)cc2)cc1)C(=O)Cn1c(SCc2cccc(F)c2F)cc(=O)c2cc(CN3CCCCC3)ccc21.Cl	100%	50%	95%
O=C(NCC1Cc2cc(Oc3ccccc3)ccc2O1)c1ccc([N+](=O)[O-])o1 (stereo not drawn)	88%	81%	83%
Cc1cc(C)c2c(c1)C(=NO)CCN2	94%	2%	2%
O=C(O)C(F)(F)F.Oc1ccc(CCNc2nc(NCCCOc3ccccc3-c3ccc(F)cc3)nc(N3CCNCC3)n2)cc1	85%	8%	30%
Cc1cc(N2CC=CCC2)nc(NC(=N)Nc2ccc(Br)cc2)n1	98%	41%	10%
CCOc1c(CNCCCNc2cc(O)c3ccccc3n2)cc(Br)cc1OC	80%	18%	10%
CCCC(C)N(Cc1ccc(C(C)(C)C)cc1)C(=O)c1cccc(C#N)c1 (stereo not drawn)	86%	45%	14%
O=C(Cc1c[nH]cn1)Nc1ccc(-c2cccc(-c3nc4cc(F)ccc4[nH]3)c2)cc1	100%	70%	28%
CCOc1cc(CC)ccc1C1CCN(CCN2CCC(CNC(=O)c3ccc(-c4ccc(C#N)cc4)cc3)CC2)CC1	89%	100%	53%
Cc1nn(-c2ccc(Cl)cc2)c2[nH]c(CN3CCN(c4cccc(Cl)c4)CC3)cc(=O)c12	98%	98%	0%
CCNc1cc(C(=O)N[C@@H](Cc2ccccc2)[C@H](O)CNCCc2cccc3ccccc23)cc(N2CCCC2=O)c1.O=CO	86%	39%	12%
CSc1ccc(CN2CCC(CNC(=O)c3cc(-c4ccccc4F)cs3)C2)cc1.O=C(O)C(F)(F)F (stereo not drawn)	90%	13%	32%
Cc1cccc2nc(-c3ccc(-c4ccc(CN5CCN(CC6CCCN(C)C6)CC5)cc4)cc3)[nH]c12.O=C(O)C(F)(F)F (stereo not drawn)	100%	99%	91%
O=C(Cc1ccc([N+](=O)[O-])cc1)N1CCc2cc3nccc(N4CCN5CCC[C@@H]5C4)c3cc21	95%	7%	0%
O=C(/C=C/c1ccc(Cl)c(Cl)c1)NCCCCCN1CCN(C(=O)Nc2cccc(F)c2)CC1	91%	1%	12%
N#Cc1cccc(-c2cnc(N)c(-c3nc4cc(S(N)(=O)=O)ccc4[nH]3)c2)c1	100%	99%	16%
Cc1ccc(C2=NNC3(S2)C(=O)N(C)c2ccccc23)cc1 (stereo not drawn)	82%	12%	36%
NC(=O)c1cc(-c2ccccc2)cc2c(C3CCC(NCc4ccccc4)C3)c[nH]c12 (stereo not drawn)	95%	30%	99%
CS(=O)(=O)c1ccc(-c2cncc(Cl)n2)cc1	100%	95%	8%

SMILES	Inhibition [1]	Inhibition [2]	Inhibition [3]
Cl.OCCNc1nc(Nc2ccc(Cl)cc2)nc2ccccc12	100%	99%	30%
Cc1ccccc1C1CCN(C2CCC(NC(=O)c3ccc(-c4ccccc4)s3)CC2)CC1 (stereo not drawn)	100%	84%	26%
Cc1ccc2[nH]c(C)c(Br)c(=O)c2c1	95%	84%	0%
CC(C)Cc1nc2nc(N)nc(N)c2cc1C(C)C	96%	3%	67%
COCCOc1cccc(CN2CCC(c3cc4nc(C)cc(C(F)(F)F)n4n3)C2)c1.O=C(O)CC(O)(CC(=O)O)C(=O)O (stereo not drawn)	85%	74%	25%
COc1ccc(C=CC(=O)NC(=O)c2ccccc2OC(=O)c2ccccc2)cc1OC	87%	90%	12%
Cc1noc(C)c1-c1ccc2c(Nc3ccc(C#N)cc3)c(C(N)=O)cnc2c1	97%	73%	6%
N=C(N)CCN(Cc1ccccc1)c1ccc(Cl)cc1	98%	98%	1%
O=C(Nc1nc2cc(S(=O)(=O)NCc3ccc(Cl)c(Cl)c3)ccc2n1CCCN1CCCC1)c1ccc(Cl)cc1.O=C(O)C(F)(F)F	89%	16%	57%
CCCNC(=O)Nc1cc2cc(-c3ccc(CN4CCCC4)cc3)ccc2n2c(C)nnc12	93%	11%	67%
CCOc1ccc(NC(=O)c2ccc(NCCCN3CC(C)CC(C)C3)c([N+](=O)[O-])c2)cc1 (stereo not drawn)	100%	60%	3%
O=C(/C=C/c1ccc(Cl)c(Cl)c1)NCCCCCN1CCC(NS(=O)(=O)c2cc(Cl)cc(Cl)c2)CC1	83%	5%	7%
COc1ccc2nccc([C@@H](O)CN3CCC(NCCOc4cc(F)cc(F)c4)CC3)c2c1.O=C(O)C(=O)O	100%	86%	10%
CCn1c(Sc2ccc(C#N)c([N+](=O)[O-])c2)nnc1-c1ccc(OC)cc1	98%	94%	0%
CC(C)c1ccc(CN2CCC(CNC(=O)c3cc(-c4ccc(N(C)C)cc4)cs3)C2)cc1.O=C(O)C(F)(F)F (stereo not drawn)	83%	32%	36%
COc1c(C2CCN(CCCCNC(=O)c3ccc(C)c(-c4ccc(C(F)(F)F)cc4)c3)CC2)ccc2c1CCCC2	86%	79%	76%
COC(=O)c1cccc(CN(CCC(O)(C(F)(F)F)C(F)(F)F)C(=O)CC2CCCC2)c1	98%	53%	0%
NC(=O)c1cccc(C(=O)Nc2cccc(-c3ccc(-c4nc5cc(C(F)(F)F)ccc5[nH]4)cc3)c2)c1	100%	78%	83%
CN1CCCC(CN2CCN(Cc3cccc(-c4ccc(-c5nc6ccccc6[nH]5)s4)c3)CC2)C1.O=C(O)C(F)(F)F (stereo not drawn)	99%	99%	52%
